MCF10A rerep = induces DNA re-replication in MCF 10a normal breast cells; MCF 10A DNA re-replication, Hoechst nuclear intensity, 48 h; Potency, µM (series often up to 46.1 µM), hits mostly activators; actives 2.9% (n = 350,000); also: nearly all actives have a fitted effect of over 50% in size
KB-V1 cytotox = KB-V1 MDR subline cytotoxicity. KB-V1 MDR cells viability, CellTiter-Glo, 72 h. actives 3.4% (n = 400,000). Potency, µM (highest dose often 46.1 µM), actives largely listed as cytotoxic. AID 1347076; also: nearly all actives have a fitted effect of over 60% in size
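KB-V1 MDR subline cells in DMEM (phenol-red free, 10% FBS) exposed to compounds in qHTS concentration series for 72 h at 37 degrees C. Viability read by CellTiter-Glo luminescence; concentration-effect curves fitted after normalization and correction.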
SW480 rereplic = induces DNA re-replication in SW480 colon adenocarcinoma cells; actives 1.8% (n = 340,000); Potency, µM (doses to about 46.1 µM), usual class: activators; AID 624297; SW480 DNA re-replication, Hoechst DNA content imaging, 48 h; also: nearly all actives have a fitted effect of over 55% in size
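Image-based read-out: total Hoechst fluorescence of nuclei (405 nm excitation, 500-530 nm emission), with hits raising the fraction of high-intensity nuclei. SW480 colon cells incubated 48 hr with compounds at 37 C.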
KB-3-1 cytotox = KB-3-1 parental cell cytotoxicity | actives 1.4% (n = 400,000) | Potency, µM (titrated, usually from 46.1 µM), usual class: cytotoxic | KB-3-1 viability, CellTiter-Glo ATP luminescence, 72 h | AID 1347075; also: nearly all actives have a fitted effect of over 60% in size
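KB-3-1 cells, DMEM (no phenol red) + 10% FBS; compound by pin transfer, 72 h, 37 °C. Readout: CellTiter-Glo luminescence after 10 min. Data normalized, curve-fitted.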
TSG101-PTAP inh = blocks PTAP/TSG101 interaction to inhibit HIV-1 budding | AID 493005 | 340,000 tested, under 10 active | Potency, µM (highest dose often 115 µM), hits mostly inhibitors | Fluorescence polarization, FITC-PTAP peptide / Tsg101 binding | Q99816; active = well fitted inhibition curve with a large enough effect in the main read-out, with a control signal flat, not every such curve was filed as active; inconclusive = small, poorly fitted or top-dose-only effect, or effect the other way, or a change in a side signal; inactive = no such curve, though single readings can be large or run the other way
Target sequence (Q99816 whole entry, looked up): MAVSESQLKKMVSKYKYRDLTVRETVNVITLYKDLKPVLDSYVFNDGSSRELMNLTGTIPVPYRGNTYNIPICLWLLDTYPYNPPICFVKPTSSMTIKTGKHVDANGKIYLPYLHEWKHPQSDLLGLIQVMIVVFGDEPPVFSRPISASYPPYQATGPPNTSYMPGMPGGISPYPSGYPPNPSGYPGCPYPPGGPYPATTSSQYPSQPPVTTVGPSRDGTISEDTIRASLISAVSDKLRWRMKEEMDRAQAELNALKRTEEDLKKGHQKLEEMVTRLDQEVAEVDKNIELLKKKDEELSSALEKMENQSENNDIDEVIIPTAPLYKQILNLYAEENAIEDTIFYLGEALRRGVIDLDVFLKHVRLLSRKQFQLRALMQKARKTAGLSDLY
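Fluorescence anisotropy tracks displacement of a FITC-tagged PTAP peptide (50 nM) from the Tsg101 binding domain (10 uM), following a 20 min room-temperature incubation at pH 7.5.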
PINK1 modulator = modulators of PINK1 expression | PINK1 immunofluorescence, high-content cytometry, 24 h | Potency, µM (top dose mostly 76.6 µM), most hits filed as activators | actives 0.2% (n = 410,000); active = well fitted activation curve with a large enough effect; inconclusive = small, poorly fitted or top-dose-only effect; cell line not stated here; also: nearly all actives have a fitted effect of over 65% in size
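Readout is PINK1 immunofluorescence, quantified alongside mitochondrial, cell and nuclear markers by laser-scanning microplate cytometry. Cells from a stable line were exposed to compound titrations (5 concentrations) for 24 hours, with CCCP controls.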
Numbers stand for hits; – = inactive; ? = inconclusive; · = no result shown; [ ] = another dose, or the depositor's remark. This is a sample that favours compounds with a hit; in the whole collection about 6.8% have one here. Unless noted, calls follow the shape of the dose curve; as a rule, active = well fitted curve in the direction sought with a large enough effect; inconclusive = small, poorly fitted or top-dose-only effect, or another doubt; inactive = no such curve, though single readings can be large; an effect the other way counts as inactive or inconclusive.

SMILES	MCF10A rerep	KB-V1 cytotox	SW480 rereplic	KB-3-1 cytotox	TSG101-PTAP inh	PINK1 modulator
Cc1cc2oc(=O)cc(CN(C)Cc3ccccc3F)c2cc1Cl	–	–	–	–	–	–
CN1c2ccccc2-c2nc(SCC(=O)Nc3ccccc3)ncc2S1(=O)=O	·	?	·	–	·	–
O=C(NCCCc1nc2ccccc2n1CCOc1ccccc1)C1CCCCC1	·	–	·	–	·	–
CN(Cc1ccccc1)C(=O)c1ccc(NC(=O)Cc2ccc(NC(=O)C3CCN(C(=O)CCc4ccccc4)CC3)cc2)cc1	15µM	–	?	–	–	–
O=C(O)c1ccccc1C(=O)NCCc1ccc(Cl)cc1	–	–	–[9.22 µM]	–	–	–
O=C1c2cc3ccccc3c(-c3ccccc3)c2C(=O)N1c1ccccn1	–	13µM	–	–	–	–
COc1ccc(-n2c(=O)c(-c3cccs3)nc3cnc(Nc4ccccc4)nc32)cc1	·	·	·	·	·	4.5µM
Nc1c(C(=O)NCc2ccco2)c2nc3ccccc3nc2n1CCc1ccccc1F	2.6µM	?	5.8µM	?	–	–
COc1ccc(C(=O)Oc2cccc(Nc3ncnc4ccccc34)c2)cc1OC	?	18.4µM	–	?	–	–
CCN(CC)CCNC(=O)C(=O)Nc1ccc2c(c1)N(S(=O)(=O)c1cccs1)CCC2	?	–	5.17µM	–	–	–
O=C(NCCc1csc(-c2cccnc2)n1)c1cccc(C(F)(F)F)c1	·	9.2µM	·	?	·	–
O=C(NCc1ccccn1)c1cc(-c2ccc(Br)cc2)nc2ccccc12	?	2.59µM	–	–	–	–
CCc1nn(CC(=O)NCCc2ccc(Cl)cc2)c(=O)c2cc3c(OC)cccc3n12	·	?	·	–	·	–
C=CCn1c(SC(F)F)nc2scc(-c3ccco3)c2c1=O	2.9µM	–	–	–	–	–
O=C(CSc1nccn1Cc1ccc(Cl)cc1)Nc1nc2ccccc2s1	·	–	·	–	·	–
Cc1ccc(Sc2c(C#N)c(-c3ccccc3)nn2C)cc1	6.5µM	–	?	–	–	10µM
Cn1c(=S)c2[nH]c(SCc3cccnc3)nc2n(C)c1=O	–	16µM	–	–	–	–
N#CC1=C(N)Oc2cc(O)ccc2C1c1cccnc1 (stereo not given)	–	?	–	?	–	–
CCn1c(=N)c(C(=O)NCc2ccccc2)cc2c(=O)n3cccc(C)c3nc21	·	–	·	–	·	–
COc1ccc(OC)c(/C=C/c2cc3ccccc3c[n+]2C)c1	·	–	·	?	·	–
Cc1cnc(CNc2nc(-c3c(C)noc3C)nc3ccccc23)cn1	·	·	·	·	·	–
CCC(NC(=O)CCl)c1ccc(C)cc1 (stereo not given)	–	?	–	21µM	–	–
COc1ccc(C2CC(c3ccccc3)=NN2c2ccc(N)cc2)cc1 (stereo not given)	16µM	21µM	23µM	?	–	?
O=C(Nc1cc2c(=O)n(-c3ccc(Oc4ccccc4)cc3)ccc2oc1=O)c1ccccc1	5.2µM	–	?	–	–	–
CCCn1c2ccccc2c2nc3ccccc3nc21	22µM	–	?	–	–	–
SMILES	MCF10A rerep	KB-V1 cytotox	SW480 rereplic	KB-3-1 cytotox	TSG101-PTAP inh	PINK1 modulator
Cc1ccc(C)c(NC(=O)C(Sc2nc3ccccc3c(=O)n2CC(C)C)c2ccccc2)c1 (stereo not given)	?	?	–	?	–	–
CCCCCn1c(NCc2ccco2)nc2ccccc21	–	–	–	–	–	–
Cc1ccc(S(=O)(=O)NCc2nc(-c3cccc(C)c3)no2)cc1	·	·	·	·	·	–
CCC(C)NC(=O)COC(=O)c1oc2ccccc2c1CSc1ccc(Cl)cc1 (stereo not given)	–	–	0.92µM	–	–	–
CCNC(=O)CSc1nc2cc([N+](=O)[O-])ccc2n1-c1cccc(C(F)(F)F)c1	–	–	–	–	–	–
Cn1c(COc2ccc(Br)cc2)nnc1SC1CCc2ccccc2C1=O (stereo not given)	?	16µM	·	?	–	–
COc1cc2ccccc2cc1C(=O)O	–	–	–	–	–	–
Cc1cc(Cl)ccc1NC(=S)N1CCN(Cc2ccccc2)CC1	–	23µM	–	–	–	–
CC(C)CN=C(NS(=O)(=O)c1ccccc1)C(Cl)(Cl)Cl	2.91µM	?	6.51µM	8.2µM	–	–

Bioassay records as filed in PubChem.
